A selection: hits, their analogues and other compounds. The true share with any hit is near 14%.
Pf growth 96h: P. falciparum growth inhibition at 96 hours; Potency, µM (series often up to 28.7 µM), hits mostly inhibitors; P. falciparum luciferase reporter growth, 96 h; AID 504834; 320,000 tested, 6.9% active
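Compounds incubated with erythrocytes infected by luciferase-expressing P. falciparum (2% hematocrit, 0.05% parasitemia final) for 96 hours, 37 C in 5% CO2. Growth inhibition scored as decreased luciferase luminescence.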
Pf growth 48h: inhibits P. falciparum growth in the first generation, 48 h; AID 504832; P. falciparum luciferase growth in erythrocytes, 48 h; 310,000 tested, 5.9% active; Potency, µM (titrated, usually from 28.7 µM), actives largely listed as inhibitors
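Read-out is firefly luciferase luminescence from an integrated reporter in P. falciparum, so falling signal marks reduced parasite growth. Infected erythrocytes were at 2% hematocrit and 0.1% parasitemia (final) in Albumax-supplemented RPMI 1640.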
Sm TGR inh: blocks Schistosoma mansoni thioredoxin glutathione reductase; Q962Y6; purified TGR, DTNB reduction, TNB absorbance 405 nm; Potency, µM (titrated, usually from 114 µM), actives largely listed as inhibitors; 360,000 tested, 3% active; AID 485364; further: nearly all actives have a fitted effect of over 60% in size
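First, TGR (20 nM dispensed) and NADPH were mixed with compound. Second, a 15 min room-temperature incubation followed. Third, further NADPH and then DTNB were added to start the reaction. Finally, TNB absorbance was monitored kinetically.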
HCMV antiviral: blocks human cytomegalovirus replication | 410,000 tested, 4.5% active | HFF cells, HCMV-luciferase reporter, 72 h; stronger effect = lower value | activity change, negative = inhibition, % at 57.5 µM; in the data active means activity change below about -60%; inconclusive means no clear call, values can overlap the other calls; inactive means above about -39%
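Two compound doses tested in HFFs infected with HCMV-luciferase, MOI 1 PFU/cell, 72 h at 37C. Lysate luminescence read with OneGlo; data normalized against buffer-only and 10uM Salinomycin inhibitor controls.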
FBPA Giardia inh: blocks Giardia fructose-bisphosphate aldolase activity; AID 2451; purified Giardia FBPA; Potency, µM (titrated, usually from 59.6 µM), hits mostly inhibitors; A8B2U2; 290,000 tested, 0.71% active; further: nearly all actives have a fitted effect of over 55% in size
Target sequence (A8B2U2 whole entry, looked up): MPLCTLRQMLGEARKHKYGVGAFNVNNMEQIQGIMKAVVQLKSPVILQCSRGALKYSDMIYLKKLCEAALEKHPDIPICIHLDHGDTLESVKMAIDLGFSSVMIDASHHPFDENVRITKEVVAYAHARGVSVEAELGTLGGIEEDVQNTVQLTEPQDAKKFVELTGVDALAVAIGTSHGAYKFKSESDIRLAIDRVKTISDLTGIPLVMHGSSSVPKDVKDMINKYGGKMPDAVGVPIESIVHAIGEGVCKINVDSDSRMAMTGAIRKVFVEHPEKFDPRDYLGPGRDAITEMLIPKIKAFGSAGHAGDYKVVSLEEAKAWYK
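40 nM FBPA preincubated 10 min at RT with compound (up to 57.5 uM final), then substrate plus GAPDH/TPI/NAD/arsenate coupling and diaphorase/resazurin added. Fluorescence read after 20 min at RT, 525/598 nm.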
Large screens that a line does not name were inactive. Unless noted, the call rests on the fitted dose curve; in most records, active means well fitted curve in the direction sought with a large enough effect; inconclusive means small, poorly fitted or top-dose-only effect, or another doubt; inactive means no such curve, though single readings can be large; an effect the other way counts as inactive or inconclusive.

COc1cc(C(=O)N2CCN(C3=NS(=O)(=O)c4ccccc43)CC2)cc(OC)c1OC	none (no result: Pf growth 96h, Pf growth 48h, Sm TGR inh, FBPA Giardia inh)
CC(C)NC(=O)c1nc2c(nnn2Cc2cccc(Cl)c2)c(=O)[nH]1	none
COc1ccccc1N(CC(O)COc1ccccc1)S(=O)(=O)c1ccccc1 (stereo not drawn)	Pf growth 96h inconclusive, Pf growth 48h inconclusive
Cc1cc(Nc2nc3ccccc3nc2Cl)n(-c2ccccc2)n1	Pf growth 96h inconclusive, HCMV antiviral -90.0 (no result: Pf growth 48h)
CCc1ccccc1NC(=O)N1CCCn2nc(C)cc21	none (no result: Pf growth 96h, Pf growth 48h, FBPA Giardia inh)
COc1ccc(C2C3=C(N=C4SCC(=O)N42)c2ccccc2CC3)cc1OC (stereo not drawn)	Pf growth 48h 2.3µM, FBPA Giardia inh inconclusive
O=c1c(O)c(-c2ccccc2)oc2ccccc12	HCMV antiviral inconclusive (no result: Pf growth 96h, Pf growth 48h, Sm TGR inh)
CC(=O)c1sc(N/N=C\c2c(O)ccc3ccccc23)nc1C	HCMV antiviral -75 (no result: Pf growth 96h, Pf growth 48h, Sm TGR inh, FBPA Giardia inh)
Cc1ccc(N(C(=O)c2snc(C(N)=O)c2N)C(C(=O)NCc2ccccc2)c2ccncc2)c(C)c1 (stereo not drawn)	Pf growth 48h inconclusive
O=C1CCCCCN1Cc1nnc(SCc2nc3ccccc3s2)n1-c1ccccn1	HCMV antiviral -107
O=C(Nc1nnc(CCN2CCCCC2)s1)C1CCCCC1	Pf growth 96h 13µM
O=C(Nc1ccccc1)N1CC=C(c2ccccc2)CC1	Sm TGR inh inconclusive (no result: Pf growth 96h, HCMV antiviral)
Cc1cc(C)n(CCCN2CCC(C(=O)Nc3cccc(-c4cccc(F)c4)c3)CC2)n1	Pf growth 48h inconclusive, HCMV antiviral -99.8
Cc1cccc(/C=N/n2c(COc3ccccc3)n[nH]c2=S)c1	FBPA Giardia inh inconclusive
CCc1cccc(NC(=O)CCc2c(C)nn(-c3ccc(N4CCCCC4)nn3)c2C)c1	Pf growth 96h inconclusive, HCMV antiviral inconclusive
Cc1ccc2[nH]c3c(=O)n(CC(=O)N4CCN(C)CC4)ncc3c2c1	Pf growth 96h 7.38µM
CCCOc1ccc(F)cc1-c1cc(C(=O)Nc2ccc(OC)cc2C)[nH]n1	none (no result: Pf growth 96h, Pf growth 48h, Sm TGR inh, FBPA Giardia inh)
COc1ccc(CNC(=O)COc2ccc(OC)cc2)cc1	Pf growth 96h inconclusive (no result: Pf growth 48h)
COc1ccccc1CCNC(=O)c1cccn1-c1nnc(N2CCCC2)s1	none (no result: Pf growth 96h, Pf growth 48h, FBPA Giardia inh)
CCOC(=O)C1CCN(C(=O)CNC(=O)Cn2c(C)cc3ccccc3c2=O)CC1	Pf growth 96h 3.29µM
CCOC(=O)C1CCN(C(=O)CCn2c(=O)c3cccn3c3cccnc32)CC1	Pf growth 96h inconclusive, Pf growth 48h inconclusive (no result: FBPA Giardia inh)
COc1ccccc1C(=O)C1CCCN(C(=O)c2snnc2C)C1 (stereo not drawn)	Pf growth 48h inconclusive
Cc1ccc(NC(=O)COC(=O)/C=C/c2ccc(Br)o2)cc1S(=O)(=O)N(C)C	Sm TGR inh 25.1µM
COc1ccccc1Nc1ccc(NC(=O)c2cccc([N+](=O)[O-])c2C)cc1	Pf growth 48h inconclusive, HCMV antiviral -62.4
C/C=C(/C)C(=O)OC1c2c(ccc3ccc(=O)oc23)OC(C)(C)C1OC(C)=O (stereo not drawn)	Pf growth 96h inconclusive, Pf growth 48h 8.3µM
O=C(NCc1cccs1)C(=O)c1cn(CC(=O)N2CCCC2)c2ccccc12	Pf growth 48h inconclusive
CCOC(=O)c1[nH]c(C=O)c(C(=O)OCC)c1C	Pf growth 96h inconclusive, Pf growth 48h inconclusive, HCMV antiviral -96
O=C1C(Cc2ccccc2)Nc2ncnc(N3CCCCC3)c2N1Cc1ccc(Cl)cc1 (stereo not drawn)	Pf growth 96h 12µM, Pf growth 48h 12µM, Sm TGR inh inconclusive (no result: HCMV antiviral, FBPA Giardia inh)
CC(C)CN1C(=O)NC2(CCCc3ccccc32)C1=O (stereo not drawn)	Pf growth 96h inconclusive (no result: HCMV antiviral, FBPA Giardia inh)
CC(C)(C)NC(=O)CCN1CCOCC1	none (no result: Pf growth 96h)
O=C(NCc1cccnc1)C1CCN(S(=O)(=O)c2cc([N+](=O)[O-])ccc2Cl)CC1	none (no result: Pf growth 96h, Pf growth 48h, Sm TGR inh, FBPA Giardia inh)
OCCNc1ncnc2c1ncn2[C@H]1CN(Cc2ccco2)C[C@@H](CO)O1	none (no result: Pf growth 96h, Pf growth 48h, Sm TGR inh, FBPA Giardia inh)
COc1ccc(C2=Nc3ccc(C)cc3C(c3ccccc3)N2CC(=O)NN)cc1 (stereo not drawn)	Pf growth 96h 1.85µM (no result: Sm TGR inh)
CCc1cccc(CC)c1-n1c(SCn2nnc3ccccc3c2=O)nnc1-c1cccnc1	Pf growth 96h 4.1µM, HCMV antiviral inconclusive (no result: Pf growth 48h)
COc1cccc(C(=O)OCC(=O)c2c[nH]c3ccccc23)c1O	none
CCn1c(=O)c2sccc2n2c(CCCC(=O)Nc3ccc(Oc4ccccc4)cc3)nnc12	none (no result: Pf growth 96h, Pf growth 48h, FBPA Giardia inh)
Cc1ccc(S(=O)(=O)N2CCN(CCC#N)CC2)cc1	HCMV antiviral inconclusive, FBPA Giardia inh inconclusive
COc1cccc(OC)c1C(=O)OCC(=O)NCc1ccco1	Sm TGR inh 50µM (no result: FBPA Giardia inh)
O=[N+]([O-])c1cc(Cl)cc(/C=N/NC(=S)Nc2ccc(S(=O)(=O)N3CCOCC3)cc2)c1O	Pf growth 96h inconclusive, Pf growth 48h 0.47µM
COc1cccc(NC(=O)Cn2c(CCC(=O)O)ccc2-c2cccs2)c1	none
COc1cccc(NC(=O)CN2C(=O)c3cccnc3Oc3ccc(Cl)cc32)c1	Pf growth 48h 13µM
CN(C)S(=O)(=O)c1cccc(NC(=O)CSc2cccc3cccnc23)c1	Pf growth 96h 7.38µM, Pf growth 48h 11.7µM, HCMV antiviral -100.7
CCOc1ccc(N(C(=O)c2snc(C(N)=O)c2N)C(C(=O)NCC2CCCO2)c2ccc(C)o2)cc1 (stereo not drawn)	Pf growth 96h inconclusive, Pf growth 48h inconclusive
Cn1c(N)c(C(=O)CSc2nnc(-c3c[nH]c4ccccc34)n2C2CC2)c(=O)[nH]c1=O	Pf growth 96h 6.6µM, Pf growth 48h inconclusive (no result: FBPA Giardia inh)
CC(CC(=O)NC1CCCCC1)S(=O)(=O)c1ccc2c(c1)NC(=O)CO2 (stereo not drawn)	Pf growth 96h 13µM

High-throughput results deposited in PubChem BioAssay by National Center for Advancing Translational Sciences (NCATS).
